Assay results published in PubChem BioAssay (EPA / NIEHS).
The source made the active and inactive calls. The calls were made as follows: active = hit-call score of the fitted dose curve at least 0.9, where 1 is the maximum; inactive = score below 0.9.

How the values were obtained:
[1] = read-out: Interleukin-1 alpha (IL1a), IL1A (gene 3552); experiment: BSK_KF3CT_IL1a: BioMAP Diversity Plus: KF3CT Assay for Interleukin-1 alpha (IL1a) Biomarker Activity (AID 2283070); conditions: primary human keratinocytes with fibroblasts; actives raise or lower the signal
How it was run: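 Human keratinocyte plus foreskin fibroblast primary co-culture, sampled 24 h after chemical dosing. IL-1a measured by ELISA; responses fitted bidirectionally against DMSO baseline (negative control), so gain or loss of signal both count.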

[2] = read-out: TIMP metallopeptidase inhibitor 2 (TIMP2), TIMP2 (gene 7077); experiment: BSK_KF3CT_TIMP2: BioMAP Diversity Plus: KF3CT Assay for TIMP metallopeptidase inhibitor 2 (TIMP2) Biomarker Activity (AID 2283071); conditions: primary human keratinocytes with fibroblasts; actives raise or lower the signal
How it was run: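 Keratinocyte–fibroblast co-culture, 24 h exposure; TIMP-2 ELISA, DMSO-normalised bidirectional fit. Parallel SRB (0.1%, TCA-fixed, 560 nm) total-protein staining gauges cytotoxicity.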

[3] = read-out: Transforming growth factor beta 1 (TGFb1), TGFB1 (gene 7040); experiment: BSK_KF3CT_TGFb1: BioMAP Diversity Plus: KF3CT Assay for Transforming growth factor beta 1 (TGFb1) Biomarker Activity (AID 2283072); conditions: primary human keratinocytes with fibroblasts; actives raise or lower the signal
How it was run: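 Signal changes in either direction, relative to DMSO, define activity here. TGF-b1 is read by ELISA from a human keratinocyte-fibroblast co-culture 24 h post-dose.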

[4] = read-out: C-C motif chemokine 2 (Homo sapiens) (UniProt P13500); experiment: BSK_KF3CT_MCP1: BioMAP Diversity Plus: KF3CT Assay for Monocyte Chemoattractant Protein 1 (MCP1/CCL2) Biomarker Activity (AID 2283073); conditions: primary human keratinocytes with fibroblasts; actives raise or lower the signal
How it was run: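 Human keratinocyte–foreskin fibroblast co-culture; MCP-1 measured by ELISA 24 h after dosing. Bidirectional fit vs DMSO; cytotoxicity tracked by SRB total protein in parallel cultures.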

[5] = read-out: Matrix Metallopeptidase 9 (MMP9), MMP9 (gene 4318); experiment: BSK_KF3CT_MMP9: BioMAP Diversity Plus: KF3CT Assay for Matrix Metallopeptidase 9 (MMP9) Biomarker Activity (AID 2283074); conditions: primary human keratinocytes with fibroblasts; actives raise or lower the signal;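 as to AC50: MMP9 protein level quantified by ELISA in the co-culture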
How it was run: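 Keratinocyte plus foreskin fibroblast human primary skin co-culture was dosed with chemical and MMP-9 was quantified by ELISA 24 h later. Bidirectional curve fitting used DMSO as negative control and activity baseline.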

[6] = read-out: urokinase plasminogen activator (uPA), PLAU (gene 5328); experiment: BSK_KF3CT_uPA: BioMAP Diversity Plus: KF3CT Assay for urokinase plasminogen activator (uPA) Biomarker Activity (AID 2283075); conditions: primary human keratinocytes with fibroblasts; actives raise or lower the signal
How it was run: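 Human keratinocyte plus foreskin fibroblast primary co-culture exposed to chemical for 24 h. uPA levels were quantified by ELISA, and activity was fitted bidirectionally against a DMSO negative-control baseline.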

[7] = read-out: E-selectin (Homo sapiens) (UniProt P16581); experiment: BSK_LPS_Eselectin: BioMAP Diversity Plus: LPS Assay for Eselectin Biomarker Activity (AID 2283077); conditions: primary human HUVEC with PBMC; actives raise or lower the signal
How it was run: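 Human umbilical vein endothelial cells co-cultured with PBMC under LPS stimulation; cell-surface E-selectin measured by ELISA 24 h after dosing. Change in either direction versus DMSO, with SRB total-protein staining in parallel cultures for cytotoxicity.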

[8] = read-out: Interleukin-8 (IL8), CXCL8 (gene 3576); experiment: BSK_LPS_IL8: BioMAP Diversity Plus: LPS Assay for Interleukin-8 (IL8) Biomarker Activity (AID 2283078); conditions: primary human HUVEC with PBMC; actives raise or lower the signal
How it was run: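 Human umbilical vein endothelial cells co-cultured with PBMC, LPS-stimulated, exposed to compound for 24 h. IL-8 quantified by ELISA; fitted in both directions against DMSO, with SRB total-protein staining of parallel cultures for cytotoxicity.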

[9] = BSK_LPS_SRB: Viability Assessment in the BioMAP Diversity Plus: LPS Assay (AID 2283079); conditions: primary human HUVEC with PBMC;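 also: total protein by sulforhodamine B absorbance as a cytotoxicity measure; measured one day after compound addition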
How it was run: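 Co-culture of human umbilical vein endothelial cells and PBMC, read 24 h after dosing. Total protein by 0.1% SRB staining after 10% TCA fixation, absorbance at 560 nm; bidirectional fit against DMSO.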

[10] = read-out: Interleukin-1 alpha (IL1a), IL1A (gene 3552); experiment: BSK_LPS_IL1a: BioMAP Diversity Plus: LPS Assay for Interleukin-1 alpha (IL1a) Biomarker Activity (AID 2283080); conditions: primary human HUVEC with PBMC; actives raise or lower the signal
How it was run: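 Human umbilical vein endothelial cells co-cultured with PBMC and stimulated with LPS; IL-1a measured by ELISA 24 h after dosing. Bidirectional fitting against DMSO; cytotoxicity checked by SRB staining in parallel cultures.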

[11] = read-out: Monocyte Chemoattractant Protein-1 (MCP1), CCL2 (gene 6347); experiment: BSK_LPS_MCP1: BioMAP Diversity Plus: LPS Assay for Monocyte Chemoattractant Protein-1 (MCP1) Biomarker Activity (AID 2283081); conditions: primary human HUVEC with PBMC; actives raise or lower the signal;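 as to AC50: secreted MCP-1 protein quantified by ELISA in culture supernatant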
How it was run: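 Human umbilical vein endothelial cells co-cultured with PBMC, LPS-stimulated; secreted MCP-1 measured by ELISA 24 h after compound addition. Bidirectional curve fitting against DMSO baseline; SRB total-protein staining in parallel cultures for cytotoxicity.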

[12] = BSK_LPS_PGE2: BioMAP Diversity Plus: LPS Assay for Prostaglandin E2 (PGE2) Biomarker Activity (AID 2283082); conditions: primary human HUVEC with PBMC; actives raise or lower the signal
How it was run: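 Endpoint derived from bidirectional curve fitting versus DMSO of ELISA-measured PGE2 in LPS-stimulated human primary vascular co-culture (HUVEC with PBMC) harvested at 24 h.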

[13] = read-out: Macrophage colony-stimulating factor (MCSF), CSF1 (gene 1435); experiment: BSK_LPS_MCSF: BioMAP Diversity Plus: LPS Assay for Macrophage colony-stimulating factor (MCSF) Biomarker Activity (AID 2283083); conditions: primary human HUVEC with PBMC; actives raise or lower the signal
How it was run: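 HUVEC–PBMC co-culture, M-CSF measured by ELISA 24 h after chemical dosing. Fitted in both directions relative to DMSO as negative control; overt cytotoxicity assessed by SRB total-protein staining in parallel cultures.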

[14] = read-out: Tissue Factor, F3 (gene 2152); experiment: BSK_LPS_TissueFactor: BioMAP Diversity Plus: LPS Assay for Tissue Factor Biomarker Activity (AID 2283084); conditions: primary human HUVEC with PBMC; actives raise or lower the signal
How it was run: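 Human umbilical vein endothelial cells co-cultured with PBMC were dosed with compound. Cell-surface CD142 was measured by ELISA 24 h later. Activity was fitted bidirectionally against DMSO, with SRB total-protein staining in parallel cultures for cytotoxicity.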

[15] = read-out: Tumor necrosis factor (Homo sapiens) (UniProt P01375); experiment: BSK_LPS_TNFa: BioMAP Diversity Plus: LPS Assay for Tumour Necrosis Factor alpha (TNFa) Biomarker Activity (AID 2283085); conditions: primary human HUVEC with PBMC; actives raise or lower the signal;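 as to AC50: TNFa protein level quantified by ELISA in the co-culture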
How it was run: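 Primary human vascular co-culture of HUVEC and PBMC; TNFa ELISA 24 h after treatment, analysed as increase or decrease relative to DMSO control.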

[16] = read-out: Vascular cell adhesion molecule 1 (VCAM1), VCAM1 (gene 7412); experiment: BSK_LPS_VCAM1: BioMAP Diversity Plus: LPS Assay for Vascular cell adhesion molecule 1 (VCAM1) Biomarker Activity (AID 2283086); conditions: primary human HUVEC with PBMC; actives raise or lower the signal
How it was run: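 Primary human vascular co-culture (umbilical vein endothelium plus PBMC) stimulated with LPS received chemical; 24 h later VCAM-1 was read by ELISA. Overt cytotoxicity was assessed by sulforhodamine B staining of parallel cultures at the same time point.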

CD38, CD38 (gene 952) = experiment: BSK_SAg_CD38: BioMAP Diversity Plus: SAg Assay for CD38 Biomarker Activity (AID 2283087); conditions: primary human HUVEC with PBMC; actives raise or lower the signal
How it was run: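 Fluorescence ELISA of cell-surface CD38 served as the read-out, with either increase or decrease fitted against DMSO controls. Cells were a human umbilical vein endothelium plus PBMC co-culture under SEB/TSST-1 stimulation, measured 24 h after dosing.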

CD40, CD40 (gene 958) = experiment: BSK_SAg_CD40: BioMAP Diversity Plus: SAg Assay for CD40 Biomarker Activity (AID 2283088); conditions: primary human HUVEC with PBMC; actives raise or lower the signal
How it was run: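 HUVEC plus PBMC co-culture, superantigen-activated, with CD40 read by ELISA 24 h after dosing. Curves fitted in both directions against DMSO. Overt cytotoxicity checked by parallel SRB total-protein staining.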

CD69, CD69 (gene 969) = experiment: BSK_SAg_CD69: BioMAP Diversity Plus: SAg Assay for CD69 Biomarker Activity (AID 2283089); conditions: primary human HUVEC with PBMC; actives raise or lower the signal
How it was run: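 Primary human vascular co-culture (umbilical vein endothelium with peripheral blood mononuclear cells) exposed to test chemical for 24 h. CD69 levels quantified by fluorescence ELISA; DMSO served as negative control for bidirectional fitting.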

Measured: AC50

Sequence of Tumor necrosis factor (Homo sapiens) (P01375 whole entry, looked up): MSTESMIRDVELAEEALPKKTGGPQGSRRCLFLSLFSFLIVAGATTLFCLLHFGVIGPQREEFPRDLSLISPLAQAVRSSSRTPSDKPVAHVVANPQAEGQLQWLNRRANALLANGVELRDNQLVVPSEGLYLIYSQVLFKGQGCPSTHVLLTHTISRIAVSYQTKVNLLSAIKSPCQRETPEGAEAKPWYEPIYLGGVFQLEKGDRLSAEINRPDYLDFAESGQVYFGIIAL
Sequence of E-selectin (Homo sapiens) (P16581 whole entry, looked up): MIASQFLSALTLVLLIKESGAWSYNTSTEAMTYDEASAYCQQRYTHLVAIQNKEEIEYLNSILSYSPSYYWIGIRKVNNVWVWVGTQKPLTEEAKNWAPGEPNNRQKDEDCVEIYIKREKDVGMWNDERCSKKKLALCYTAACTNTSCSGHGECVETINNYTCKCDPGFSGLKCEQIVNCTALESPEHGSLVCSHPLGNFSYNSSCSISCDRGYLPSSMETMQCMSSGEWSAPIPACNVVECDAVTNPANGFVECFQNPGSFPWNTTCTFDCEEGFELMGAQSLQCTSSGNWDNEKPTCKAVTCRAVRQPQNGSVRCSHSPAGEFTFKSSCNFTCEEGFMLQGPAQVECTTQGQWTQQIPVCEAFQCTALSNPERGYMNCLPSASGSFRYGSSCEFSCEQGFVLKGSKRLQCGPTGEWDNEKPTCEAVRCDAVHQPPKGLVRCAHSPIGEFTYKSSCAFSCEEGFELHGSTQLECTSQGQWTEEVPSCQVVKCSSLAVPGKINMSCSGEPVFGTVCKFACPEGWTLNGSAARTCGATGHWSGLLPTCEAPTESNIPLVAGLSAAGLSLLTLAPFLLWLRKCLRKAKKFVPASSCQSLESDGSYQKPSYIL

O=C(c1ccc(O)cc1O)c1ccc(O)cc1O
inactive: all assays above

COC(=O)c1c(Cl)nn(C)c1S(=O)(=O)NC(=O)Nc1nc(OC)cc(OC)n1
inactive: all assays above

CCCOC(=O)c1ccc(C(=O)OCCC)nc1
active: [11] 1.84 µM | CD38, CD38 (gene 952) 0.624 µM | CD40, CD40 (gene 958) 3.09 µM
inactive: all other assays above

COc1nc(C)nc(NC(=O)NS(=O)(=O)c2ccccc2OCCCl)n1
inactive: all assays above

CCCN(CCC)C(=O)SCC
inactive: all assays above

COC(=O)c1ccccc1C(=O)O
active: [4] 0.726 µM | CD40, CD40 (gene 958) 6.97 µM
inactive: all other assays above

S=C([S-])NCCNC(=S)[S-].[Mn+2]
active: [5] 36.6 µM | [7] 7.58 µM | [13] 13.2 µM | [15] 20 µM | [16] 14.7 µM | CD38, CD38 (gene 952) 14.6 µM
inactive: all other assays above
